Reference: PubChem BioAssay AID1628 (Sanford-Burnham Center for Chemical Genomics, 2009)
The campaign covered roughly 190,000 compounds. About 930 (0.49%) were called active. Some of the results follow. Measured potencies and affinities stand elsewhere. Values without a mark were called inactive.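 The calls were made as follows: active = z-score of insulin promoter reporter brightness in nuclei below -3 at 5 µM, with at least 500 cells counted; inconclusive = wells with under 500 cells, flagged as toxic or sparse; inactive = the rest.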

Assay: insulin promoter down-regulators in MIN6 cells, imaging, high-content screening, mouse beta cells (AID 1628)
Conditions: MIN6 insulin promoter GFP reporter, at 5 µM, hits give low values
For `CCOC(=O)C1=C(c2ccccc2)NC(N)=NC1c1ccc(OCc2ccc(Cl)cc2)c(OC)c1` (centres undefined), the z-score was -3.43 (active). Molecule `CCCCN(C)C1=CC2=CC(=C(C#N)C#N)CCC2CC1` (centres undefined) has a z-score of 16. Work on `CC(=O)c1cccc(NC(=O)c2c(F)c(F)c(F)c(F)c2F)c1` yielded a z-score of 0.06. With `CC(C)(C)c1nc(NC(=O)Nc2ccccc2)sc1Br` the z-score was -4.02 (active). In the case of `COc1ccc(C(=O)CSc2nnc(Cn3cnc4ccccc43)o2)cc1`, the z-score is reported as -3.47 (active). For `CN1C(=O)CC(N2CCN(Cc3ccc(Cl)cc3)CC2)C1=O` (centres undefined), the z-score was 3.88. With `COc1ccc(C(=O)Nc2ccc(S(=O)(=O)Nc3nccnc3OC)cc2)cc1OC` the z-score was -3.5 (active). Work on `CC(=O)Nc1ccc(NC(=O)C(=O)c2cn(CC(=O)N3CCCCC3)c3ccccc23)cc1` yielded a z-score of 2.61. In the case of `NC(=S)N/N=C/c1cccc(O)c1O`, the z-score is reported as -5.73 (active). In the case of `CCCCN(CC)S(=O)(=O)c1ccc(C(=O)N(CCCN(C)C)c2nc3cc(C)cc(C)c3s2)cc1`, the z-score is reported as -3.82 (active). In the case of `Cc1ccc(/C(C#N)=C\c2ccc(N3CCOCC3)o2)cc1`, the z-score is reported as 6.7. Work on `CCCNC(=O)Cn1c(-c2ccc(F)cc2)cc(C(=O)OCC)c1C` yielded a z-score of 0.89. For `CCc1nnc(NC(=O)CSc2ccc(-c3cccs3)nn2)s1`, the z-score was 1.38. `O=C(COc1ccccc1)NCCn1ccc2ccccc21` showed a z-score of 1.18. With `C=CCn1c(C)cc(C(=O)CSc2nnc(-c3cccc(S(=O)(=O)N(CC)CC)c3)o2)c1C` the z-score was -3.66 (active). With `Cc1ccc(S(=O)(=O)/N=c2\ccc(Cl)cn2C(F)F)cc1` the z-score was 2.64. `CCCCN1C(=O)/C(=C/C=C2\Oc3ccccc3N2CC)SC1=S` showed a z-score of 16.7. For `COc1cccc(NC(=O)CSc2nc3ccccc3c(=O)n2CCCC(=O)N2CCCC2)c1`, the z-score was -4.63 (active). With `Cc1nc2ccccc2nc1N/N=C/c1ccc(O)cc1O` the z-score was -3.3 (active). With `COC(=O)c1sc2ccccc2c1-n1cccc1C(=O)C(=O)Nc1ccc(F)cc1` the z-score was 5.4. `Cc1cccc2sc(NC(=O)C3CCCN(S(=O)(=O)c4cccc5nonc45)C3)nc12` (centres undefined) showed a z-score of 6.61. In the case of `COc1cccc(-c2nc(N3CCCCC3C)c3ccccc3n2)c1O` (centres undefined), the z-score is reported as -3.15 (active). With `CCCn1c(CN2CCN(c3cccc(Cl)c3)CC2)nc2c1c(=O)n(C)c(=O)n2C` the z-score was -6.4 (active). `O=C(OCCN1C(=O)c2cccc3c(N4CCOCC4)ccc(c23)C1=O)c1ccc(Cl)cc1Cl` showed a z-score of 3.13. Molecule `CCN(CC)c1ccc(/C=C(\C#N)c2nc(-c3cccs3)c(NC(C)=O)s2)cc1` has a z-score of 16.9. For `O=C(O)c1ccccc1N/N=C/c1c(Sc2nnnn2-c2ccccc2)nc2ccccn2c1=O`, the z-score was 9.93. `Cc1ccc(-c2cn3nc(-c4ccccc4)c(-c4ccccc4)nc3n2)cc1` gave a z-score of 8.16. `Cc1ccc(-n2c(C)nc3oc4ccccc4c(=O)c3c2=O)cc1` showed a z-score of 3.88. Work on `CCc1cc(C(=O)Cc2cnn(-c3ccccc3)c2)c(O)cc1O` yielded a z-score of 0.58. With `CCC(C)NS(=O)(=O)c1ccc(NC(=O)Cc2ccc(OC)cc2)cc1` (centres undefined) the z-score was -3.19 (active). For `CCN1CCC2(CC1)N=C(c1ccc(F)cc1)C(=S)N2`, the z-score was 4.47. Molecule `COc1ccc(CC(=O)NNC(=S)Nc2ccccc2)cc1Cl` has a z-score of 2.56. For `CCOc1cc(/C=N/Nc2nc3ccccc3[nH]2)cc(Br)c1OCC(=O)N(C)C`, the z-score was -3.72 (active). For `O=c1ccnc(Nc2ccc3c(c2)OCCO3)[nH]1`, the z-score was 3.66. With `CC(OC(=O)c1ccc(S(=O)(=O)NCc2ccco2)cc1)C(=O)Nc1ncc(Cl)cc1Cl` (centres undefined) the z-score was -5.26 (active). For `Cc1ccccc1NCC(=O)N/N=C/c1c[nH]c2ccccc12`, the z-score was 4.05. In the case of `CCCNC(=O)Cn1cnc2sc(C(=O)N3CCN(Cc4ccc5c(c4)OCO5)CC3)c(C)c2c1=O`, the z-score is reported as 3.66. For `O=C(NCCN1CCN(Cc2ccc([N+](=O)[O-])cc2)CC1)C(=O)Nc1ccccc1`, the z-score was -3.53 (active). In the case of `CCc1c(C(=O)Nc2ccncc2)csc1C`, the z-score is reported as -4.62 (active). `CCN(CC)c1ccc(/C=C2\SC(=O)N(C(C)C)C2=O)o1` gave a z-score of 17.4. In the case of `Cc1cc(C)nc(SCSc2nc(C)cc(C)n2)n1`, the z-score is reported as 4.55. Work on `COc1cc(-c2cc(=O)c3ccccc3o2)ccc1O` yielded a z-score of -1.08. Work on `O=C(Nc1ccc(N2CCCCC2)cc1)c1cccnc1` yielded a z-score of 3.44. For `CCOC(=O)c1c(NC(=O)CSc2nnnn2C)sc(C)c1-c1ccc(C)cc1`, the z-score was -3.09 (active). For `Cc1ccc(N2C(=O)C3C(C(=O)c4ccccc4)=NN(c4ccccc4)C3C2=O)cc1` (centres undefined), the z-score was 3.17. `Cc1cccc(-n2nnc(C(=O)NCc3ccccc3Cl)c2N)c1` showed a z-score of 1.52. `CCCNC(=O)Cn1c(=O)/c(=C\c2ccc(-c3ccc([N+](=O)[O-])cc3)o2)s/c1=C\C(=O)C(C)(C)C` showed a z-score of 18.3. For `CN(C)c1ccc(/C=C2\SC(=O)N(CC(O)Cn3c4ccccc4c4ccccc43)C2=O)cc1` (centres undefined), the z-score was 3.6. For `CCCCn1nc(-c2ccccc2)c2nc3ccccc3nc21`, the z-score was 3.11. For `Cc1nn(-c2ccccc2)c(C)c1/C=N/NC(=O)CSc1nnc(SCc2ccccc2Cl)s1`, the z-score was -3.39 (active). In the case of `Cn1nc(CC(=O)Nc2cccc3ncccc23)c2ccccc2c1=O`, the z-score is reported as -4.57 (active). For `COc1ccc(C2=Nn3c(nnc3-c3ccccc3OC)SC2)cc1OC`, the z-score was -3.31 (active). `COc1ccc(N(CC(=O)Nc2cc(OC)ccc2OC)S(C)(=O)=O)cc1` gave a z-score of 0.8. For `O=[N+]([O-])c1ccc(/C=C/C2=NN(c3ccccc3)C(c3ccco3)C2)o1` (centres undefined), the z-score was 12.4. For `COc1cc(C(=O)N/N=C(\c2ccccc2)c2ccccn2)cc(OC)c1OC`, the z-score was -3.93 (active). Work on `O=C1C2C3C=CC(C3)C2C(=O)N1CCc1ccccc1` (centres undefined) yielded a z-score of 3.33. In the case of `CC(C)OCCCn1c(NN)nc2ccccc2c1=O`, the z-score is reported as -4.32 (active). In the case of `NC(=O)c1sc2nccc(Nc3ccccc3)c2c1N`, the z-score is reported as -3.42 (active). In the case of `Cc1ccc(OCCn2nc3ccccc3n2)c(C)c1`, the z-score is reported as -6.61 (active). With `Cc1ccc(-c2nnc(Cc3ccc([N+](=O)[O-])cc3)o2)cc1` the z-score was 2.29. With `C=CCn1c(/N=C/c2ccc3c(c2)OCO3)nc2ccccc21` the z-score was 0.8. In the case of `O=C(CSCC(=O)N1CCCc2ccccc21)Nc1nc(-c2ccccc2)cs1`, the z-score is reported as -4.03 (active). For `CC1(C#CC[N+]2(C)CCCCC2)CCC2C(O1)c1ccccc1OC2(C)C` (centres undefined), the z-score was 3.38. For `Cc1c(CNC(=O)c2nn3c(c2Cl)NC(c2ccccc2)CC3C(F)(F)F)cnn1C` (centres undefined), the z-score was -4.22 (active). In the case of `Cc1nc(Cl)c2c(n1)NC1=C(O2)C(=O)CCC1`, the z-score is reported as -4.1 (active). Work on `CC(=O)Oc1ccc2c(=O)c(-c3ccccc3)c(C)oc2c1` yielded a z-score of -0.21. Work on `Cc1nc([N+](=O)[O-])c(Br)n1CC(=O)c1cccc([N+](=O)[O-])c1` yielded a z-score of 2.48. Molecule `CN(C)C=Nc1ccc2nn(-c3ccccc3)nc2c1` has a z-score of 3.14. With `Cc1ccccc1-c1nnc(-c2ccc(Cl)cc2)o1` the z-score was 3.54. Work on `Nc1c(C(=O)c2cccs2)sc2nsc(SCCN3CCCCC3)c12` yielded a z-score of 8.75. `O=C(Nc1ccccc1)C(O)C(O)C(=O)Nc1ccccc1` (centres undefined) showed a z-score of -0.63. For `Cc1cccc(-c2ncc(CN3CCCC(CO)(Cc4ccccc4C)C3)cn2)c1` (centres undefined), the z-score was 3.13. In the case of `CCC(=O)N1CCCc2cc(S(=O)(=O)N3CCN(c4ccccc4F)CC3)ccc21`, the z-score is reported as -5.64 (active). `COc1cccc(C2=N/C(=C\N(C)C)C(=O)O2)c1` gave a z-score of 0.86. For `COc1ccc2cc(/C(C)=N/NC(=S)Nc3cc(S(=O)(=O)N4CCOCC4)ccc3N3CCOCC3)ccc2c1`, the z-score was -3.25 (active). `O=Nc1c(O)n(Cc2ccc(Cl)cc2)c2ccccc12` gave a z-score of 3.05. With `Cc1ccc(-c2csc(=Nc3cccnc3)n2CCCn2ccnc2)cc1C` the z-score was -3.01 (active). With `CSC(=Nc1cccc(C)c1)NC#N` the z-score was -5.35 (active). `O=C(O)CCCCCCCCCCCc1ccccc1` gave a z-score of 0.16. For `CN(C)/C=C1/Nc2ccccc2C1=O`, the z-score was 4.71. In the case of `C=CCn1c(-c2csc(-c3ccc(OC)c(OC)c3)n2)n[nH]c1=S`, the z-score is reported as -3.05 (active). With `CCOc1ccc2nc(C)cc(Nc3cccc([N+](=O)[O-])c3)c2c1` the z-score was -3.35 (active). Molecule `Oc1c(/C=C/C=C/C=Nc2ccccc2)sc(=S)n1Cc1ccccc1` has a z-score of 3.27. With `COc1ccc(NC(=O)CSc2nnnn2C)c([N+](=O)[O-])c1` the z-score was 0.83. For `COc1cc(N2CCCC2)c(OC)cc1/C=c1/sc2nc3ccccc3n2c1=O`, the z-score was 16.8. Molecule `Cn1ccnc1Sc1nc(Nc2cccc(Cl)c2)nc(N2CCOCC2)n1` has a z-score of -0.82. In the case of `O=C(c1ccco1)N1CCN(C(=O)N2c3ccccc3Sc3ccccc32)CC1`, the z-score is reported as -3.22 (active). For `NC(=O)CCN1CCN(CCOC2Cc3cc(Cl)ccc3Sc3ccccc32)CC1` (centres undefined), the z-score was -4.24 (active). For `COc1ccc(CNc2cc(NCCCO)c([N+](=O)[O-])c3nonc23)cc1`, the z-score was 2.28. In the case of `Nc1c(C(=O)c2ccc(Cl)cc2)sc2nsc(SCCN3CCOCC3)c12`, the z-score is reported as 4.91. `Cc1cc(/C=C2\SC(=S)NC2=O)c(C)n1C1CC1` showed a z-score of 3.04. Molecule `CCN1CCN(C2=CC3=CC(=C(C#N)C#N)CCC3CC2)CC1` (centres undefined) has a z-score of 16.6. In the case of `O=C(CN1CCN(C(=O)c2ccco2)CC1)Nc1ccccc1-c1ccccc1`, the z-score is reported as -4.53 (active). `Cc1cc2nc3c(=O)n(Cc4ccccc4)c(=O)[nH]c3nc2cc1N` showed a z-score of 12.1. With `c1nc(N2CCNCC2)c2sc3nc(N4CCOCC4)c4c(c3c2n1)CCC4` the z-score was -3.71 (active). For `Cc1ccc2nc(NCCC(=O)O)nc(-c3ccccc3)c2c1`, the z-score was 4.16. In the case of `O=C(/C=C/c1ccco1)NC(=S)Nc1ccccc1N1CCCC1`, the z-score is reported as 3.08. `CN1CCN(C2=CC3=CC(=C(C#N)C#N)CCC3CC2)CC1` (centres undefined) gave a z-score of 10.9. Molecule `CC(C)/C=C1\CC/C(=C\c2ccc(N(C)C)cc2)C1=O` has a z-score of 3.08.
